Binding signal data for 1 sequence are collected here from article PMC7862700, “An all-to-all approach to the identification of sequence-specific readers for epigenetic DNA modifications on cytosine”.

Common to all, as to test: DAPPL (digital affinity profiling via proximity ligation, sequencing); 10 mM Tris-HCl pH 7.5, 50 mM NaCl, 1 mM DTT, 4% glycerol, room temperature, 30 min; GST-TFs on glutathione beads, 16-mer random dsDNA library, 0.1% formaldehyde crosslink after washing; high values mean tight binding
One test has as its target T1, FEV (Homo sapiens, UniProt Q99581 1-238).
T1 sequence: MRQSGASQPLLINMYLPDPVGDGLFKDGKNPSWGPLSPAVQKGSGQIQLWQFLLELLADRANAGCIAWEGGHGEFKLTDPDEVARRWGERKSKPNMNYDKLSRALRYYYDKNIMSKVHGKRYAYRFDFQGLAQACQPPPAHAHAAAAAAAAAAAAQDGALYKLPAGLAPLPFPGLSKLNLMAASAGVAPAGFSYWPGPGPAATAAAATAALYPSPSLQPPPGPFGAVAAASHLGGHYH
Particulars: protein: recombinant; tags: N-terminal GST; dsDNA, one strand shown. Put shortly: (§1)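 Binding signal is each hexamer's read frequency for a factor divided by its frequency in the tag-only sample. The factors were GST-fused human transcription factors from yeast, captured on glutathione beads, DNA-barcoded and pooled with that sample. Pools were incubated with 200 nmole of a random double-stranded 16-mer DNA library in Tris/NaCl/DTT/glycerol buffer at room temperature for 30 min, then washed, crosslinked with 0.1% formaldehyde, proximity-ligated with BsaI/T4 ligase (1 h, 37 °C), PCR-amplified and sequenced on an Illumina NextSeq500.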

For another test, the target named is ETV5 (Homo sapiens, UniProt P41161 1-510). The conditions noted are these: protein: recombinant; tags: N-terminal GST; dsDNA, one strand shown. Put shortly: as §1
ETV5, sequence (P41161 whole entry): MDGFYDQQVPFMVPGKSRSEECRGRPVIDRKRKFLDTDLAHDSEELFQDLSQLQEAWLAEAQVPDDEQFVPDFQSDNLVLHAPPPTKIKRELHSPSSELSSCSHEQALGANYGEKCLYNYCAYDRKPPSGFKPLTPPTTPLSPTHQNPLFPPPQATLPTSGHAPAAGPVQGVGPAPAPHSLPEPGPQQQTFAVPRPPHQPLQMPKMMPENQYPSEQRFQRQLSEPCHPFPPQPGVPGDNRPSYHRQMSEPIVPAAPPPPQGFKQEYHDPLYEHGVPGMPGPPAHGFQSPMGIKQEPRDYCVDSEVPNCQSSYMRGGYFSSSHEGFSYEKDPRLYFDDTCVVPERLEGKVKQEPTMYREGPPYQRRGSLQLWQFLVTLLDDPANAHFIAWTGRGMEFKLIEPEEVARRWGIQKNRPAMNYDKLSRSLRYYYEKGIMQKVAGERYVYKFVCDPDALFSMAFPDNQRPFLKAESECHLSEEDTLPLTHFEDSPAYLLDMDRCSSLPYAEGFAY
In another test the target is HSF1 (Homo sapiens, UniProt Q00613 1-529). The conditions noted are these: protein: recombinant; tags: N-terminal GST; chain copies: 3; dsDNA, one strand shown. The procedure, abridged:
as §1

The target in another test is T2, SPIC (Homo sapiens, UniProt Q8N5J4 1-248).
T2 sequence: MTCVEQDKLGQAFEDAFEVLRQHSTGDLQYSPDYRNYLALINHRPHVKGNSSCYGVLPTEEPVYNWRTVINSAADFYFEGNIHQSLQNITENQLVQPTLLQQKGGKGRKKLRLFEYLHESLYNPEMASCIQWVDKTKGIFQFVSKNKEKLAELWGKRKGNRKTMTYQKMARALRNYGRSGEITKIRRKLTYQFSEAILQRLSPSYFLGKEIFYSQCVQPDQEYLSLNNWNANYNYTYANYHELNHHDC
The conditions noted are these: protein: recombinant; tags: N-terminal GST; dsDNA, one strand shown. Put shortly: as §1

For another test, the target named is ELF4 (Homo sapiens, UniProt Q99607 1-663). The conditions noted are these: protein: recombinant; tags: N-terminal GST; dsDNA, one strand shown. Put shortly: as §1
ELF4, sequence (Q99607 whole entry): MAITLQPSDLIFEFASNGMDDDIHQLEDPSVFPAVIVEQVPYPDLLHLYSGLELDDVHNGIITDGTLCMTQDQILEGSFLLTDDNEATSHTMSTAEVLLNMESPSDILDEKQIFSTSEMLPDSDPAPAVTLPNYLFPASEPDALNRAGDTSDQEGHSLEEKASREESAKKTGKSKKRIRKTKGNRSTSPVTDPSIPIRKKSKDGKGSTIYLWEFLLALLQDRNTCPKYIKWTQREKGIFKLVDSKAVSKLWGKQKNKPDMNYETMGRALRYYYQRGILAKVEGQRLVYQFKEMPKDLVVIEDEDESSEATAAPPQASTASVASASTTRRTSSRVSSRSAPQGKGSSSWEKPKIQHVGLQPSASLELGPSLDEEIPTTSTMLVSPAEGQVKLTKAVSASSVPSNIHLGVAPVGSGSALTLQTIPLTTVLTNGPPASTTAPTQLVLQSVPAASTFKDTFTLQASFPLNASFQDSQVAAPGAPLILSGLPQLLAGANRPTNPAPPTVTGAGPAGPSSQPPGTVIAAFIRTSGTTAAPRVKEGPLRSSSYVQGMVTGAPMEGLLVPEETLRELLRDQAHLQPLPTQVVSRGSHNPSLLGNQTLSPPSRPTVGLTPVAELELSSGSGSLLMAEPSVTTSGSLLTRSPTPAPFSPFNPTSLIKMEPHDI
Another test addresses T3, ELK4 (Homo sapiens, UniProt P28324-2 1-405).
T3 sequence: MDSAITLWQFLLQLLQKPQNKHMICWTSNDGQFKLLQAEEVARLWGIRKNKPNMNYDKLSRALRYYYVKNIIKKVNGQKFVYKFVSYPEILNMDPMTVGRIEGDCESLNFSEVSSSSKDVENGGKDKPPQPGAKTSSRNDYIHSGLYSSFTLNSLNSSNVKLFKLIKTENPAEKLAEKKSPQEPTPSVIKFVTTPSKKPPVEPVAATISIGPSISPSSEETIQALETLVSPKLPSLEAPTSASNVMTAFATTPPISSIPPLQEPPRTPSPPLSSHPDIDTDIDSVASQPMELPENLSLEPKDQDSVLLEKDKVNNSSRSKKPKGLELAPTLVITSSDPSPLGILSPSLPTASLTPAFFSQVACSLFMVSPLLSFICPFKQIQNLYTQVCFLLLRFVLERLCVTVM
Particulars: protein: recombinant; tags: N-terminal GST; dsDNA, one strand shown. The procedure, abridged:
as §1

The next test addresses T4, ETV2 (Homo sapiens, UniProt O00321 1-342).
T4 sequence: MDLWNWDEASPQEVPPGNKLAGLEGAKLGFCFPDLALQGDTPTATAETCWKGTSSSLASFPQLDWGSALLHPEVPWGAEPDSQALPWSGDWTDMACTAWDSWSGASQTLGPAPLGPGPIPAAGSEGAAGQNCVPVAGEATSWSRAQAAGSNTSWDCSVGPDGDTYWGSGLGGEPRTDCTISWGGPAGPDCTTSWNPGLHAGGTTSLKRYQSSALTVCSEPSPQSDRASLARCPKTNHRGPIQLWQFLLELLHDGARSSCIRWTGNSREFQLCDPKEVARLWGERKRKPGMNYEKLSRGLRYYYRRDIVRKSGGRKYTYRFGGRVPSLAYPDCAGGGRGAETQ
Particulars: protein: recombinant; tags: N-terminal GST; dsDNA, one strand shown. Put shortly:
as §1

A further test has as its target T5, ELF3 (Homo sapiens, UniProt P78545 1-371).
T5 sequence: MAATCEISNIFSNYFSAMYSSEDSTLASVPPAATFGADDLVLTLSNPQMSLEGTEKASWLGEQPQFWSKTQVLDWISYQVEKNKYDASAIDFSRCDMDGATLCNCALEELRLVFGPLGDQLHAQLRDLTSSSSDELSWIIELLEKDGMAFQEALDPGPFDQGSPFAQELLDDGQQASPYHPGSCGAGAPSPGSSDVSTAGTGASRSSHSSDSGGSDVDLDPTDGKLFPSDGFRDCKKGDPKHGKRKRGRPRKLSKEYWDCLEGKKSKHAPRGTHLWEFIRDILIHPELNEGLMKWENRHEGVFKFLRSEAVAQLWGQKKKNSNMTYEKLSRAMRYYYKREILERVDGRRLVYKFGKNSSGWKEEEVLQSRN
Particulars: protein: recombinant; tags: N-terminal GST; dsDNA, one strand shown. Put shortly: as §1

A further test deals with CRX (Homo sapiens, UniProt O43186 1-299). Particulars: protein: recombinant; tags: N-terminal GST; dsDNA, one strand shown. The procedure, abridged:
as §1

In a further test the target is ETV1 (Homo sapiens, UniProt P50549 1-477). The conditions noted are these: protein: recombinant; tags: N-terminal GST; dsDNA, one strand shown. The procedure, abridged: as §1
ETV1, sequence (P50549 whole entry): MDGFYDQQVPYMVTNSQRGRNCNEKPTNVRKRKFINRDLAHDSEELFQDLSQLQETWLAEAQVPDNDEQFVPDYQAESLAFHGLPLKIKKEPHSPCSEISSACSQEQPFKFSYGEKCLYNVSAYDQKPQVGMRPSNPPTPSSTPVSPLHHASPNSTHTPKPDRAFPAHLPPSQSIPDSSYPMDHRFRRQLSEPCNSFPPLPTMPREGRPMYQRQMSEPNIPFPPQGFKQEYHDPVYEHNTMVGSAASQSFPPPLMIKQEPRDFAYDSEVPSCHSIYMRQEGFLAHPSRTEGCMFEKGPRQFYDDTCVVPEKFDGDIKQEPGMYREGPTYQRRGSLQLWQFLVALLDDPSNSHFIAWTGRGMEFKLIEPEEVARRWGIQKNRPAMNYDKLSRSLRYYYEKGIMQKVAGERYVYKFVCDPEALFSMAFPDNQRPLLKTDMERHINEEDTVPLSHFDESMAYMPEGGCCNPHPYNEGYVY
Another test concerns the target T6, ERF (Homo sapiens, UniProt P50548 1-548).
T6 sequence: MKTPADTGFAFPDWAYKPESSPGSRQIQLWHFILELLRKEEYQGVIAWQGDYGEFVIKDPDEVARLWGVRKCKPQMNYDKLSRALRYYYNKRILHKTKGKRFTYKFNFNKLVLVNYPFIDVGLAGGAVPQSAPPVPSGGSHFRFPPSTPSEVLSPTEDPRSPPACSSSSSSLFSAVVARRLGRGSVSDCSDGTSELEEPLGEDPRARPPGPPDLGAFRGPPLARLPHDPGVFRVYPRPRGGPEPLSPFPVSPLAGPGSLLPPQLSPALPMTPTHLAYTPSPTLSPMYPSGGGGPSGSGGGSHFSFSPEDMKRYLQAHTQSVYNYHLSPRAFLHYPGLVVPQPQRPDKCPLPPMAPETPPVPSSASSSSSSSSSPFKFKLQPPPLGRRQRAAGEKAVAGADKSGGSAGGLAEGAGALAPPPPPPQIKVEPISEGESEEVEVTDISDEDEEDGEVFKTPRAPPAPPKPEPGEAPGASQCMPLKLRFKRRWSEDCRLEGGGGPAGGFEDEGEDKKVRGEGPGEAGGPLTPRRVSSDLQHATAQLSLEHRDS
The conditions noted are these: protein: recombinant; tags: N-terminal GST; dsDNA, one strand shown. The procedure, abridged:
as §1

Another test concerns the target T7, ETV3L (Homo sapiens, UniProt Q6ZN32 1-361).
T7 sequence: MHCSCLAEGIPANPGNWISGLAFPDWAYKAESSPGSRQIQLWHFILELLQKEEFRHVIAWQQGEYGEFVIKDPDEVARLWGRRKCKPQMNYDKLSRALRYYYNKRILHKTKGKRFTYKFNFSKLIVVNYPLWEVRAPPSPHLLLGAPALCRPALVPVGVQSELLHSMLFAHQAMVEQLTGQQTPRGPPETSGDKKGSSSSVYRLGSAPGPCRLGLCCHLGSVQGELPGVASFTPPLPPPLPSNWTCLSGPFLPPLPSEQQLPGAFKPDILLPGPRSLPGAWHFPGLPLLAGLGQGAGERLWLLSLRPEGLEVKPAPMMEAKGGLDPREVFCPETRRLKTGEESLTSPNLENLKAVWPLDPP
Particulars: protein: recombinant; tags: N-terminal GST; dsDNA, one strand shown. Put shortly: as §1

A further test addresses T8, ETS2 (Homo sapiens, UniProt P15036 1-469).
T8 sequence: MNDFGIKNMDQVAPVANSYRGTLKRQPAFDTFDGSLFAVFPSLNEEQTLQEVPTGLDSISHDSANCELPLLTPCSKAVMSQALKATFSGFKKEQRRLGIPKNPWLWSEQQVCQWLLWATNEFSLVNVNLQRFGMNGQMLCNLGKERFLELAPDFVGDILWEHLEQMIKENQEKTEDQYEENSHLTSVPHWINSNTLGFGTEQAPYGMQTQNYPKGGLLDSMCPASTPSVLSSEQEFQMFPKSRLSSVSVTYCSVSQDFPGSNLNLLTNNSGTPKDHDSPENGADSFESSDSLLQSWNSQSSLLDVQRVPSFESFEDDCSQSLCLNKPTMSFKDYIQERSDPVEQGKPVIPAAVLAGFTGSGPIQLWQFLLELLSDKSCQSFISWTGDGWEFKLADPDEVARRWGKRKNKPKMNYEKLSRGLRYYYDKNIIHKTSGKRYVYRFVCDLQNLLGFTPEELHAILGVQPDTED
The conditions noted are these: protein: recombinant; tags: N-terminal GST; dsDNA, one strand shown. Put shortly:
as §1

The target of a further test is T9, SPDEF (Homo sapiens, UniProt O95238 1-335).
T9 sequence: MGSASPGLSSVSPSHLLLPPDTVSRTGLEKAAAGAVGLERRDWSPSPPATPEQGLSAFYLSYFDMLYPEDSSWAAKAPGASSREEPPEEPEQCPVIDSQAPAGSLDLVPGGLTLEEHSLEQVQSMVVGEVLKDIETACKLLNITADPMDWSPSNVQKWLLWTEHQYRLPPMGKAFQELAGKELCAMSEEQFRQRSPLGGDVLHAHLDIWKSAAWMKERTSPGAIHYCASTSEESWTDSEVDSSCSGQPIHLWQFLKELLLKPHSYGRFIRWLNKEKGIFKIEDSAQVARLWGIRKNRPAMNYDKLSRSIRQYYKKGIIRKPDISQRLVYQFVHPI
Particulars: protein: recombinant; tags: N-terminal GST; dsDNA, one strand shown. The procedure, abridged:
as §1

The target of another test is T10, ETV7 (Homo sapiens, UniProt Q9Y603 1-341).
T10 sequence: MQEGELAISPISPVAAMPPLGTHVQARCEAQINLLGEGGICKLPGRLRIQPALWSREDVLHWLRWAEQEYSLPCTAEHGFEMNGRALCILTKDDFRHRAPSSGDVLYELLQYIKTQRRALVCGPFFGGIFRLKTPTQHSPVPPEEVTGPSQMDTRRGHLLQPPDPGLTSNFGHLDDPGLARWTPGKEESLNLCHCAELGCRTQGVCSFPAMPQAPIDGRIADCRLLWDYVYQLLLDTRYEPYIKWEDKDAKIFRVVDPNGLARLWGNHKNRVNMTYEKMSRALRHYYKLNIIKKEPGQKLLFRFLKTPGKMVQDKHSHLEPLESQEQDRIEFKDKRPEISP
The conditions noted are these: protein: recombinant; tags: N-terminal GST; dsDNA, one strand shown. The procedure, abridged: as §1

The target of a further test is T11, ELF5 (Homo sapiens, UniProt Q9UKW6-2 1-255).
T11 sequence: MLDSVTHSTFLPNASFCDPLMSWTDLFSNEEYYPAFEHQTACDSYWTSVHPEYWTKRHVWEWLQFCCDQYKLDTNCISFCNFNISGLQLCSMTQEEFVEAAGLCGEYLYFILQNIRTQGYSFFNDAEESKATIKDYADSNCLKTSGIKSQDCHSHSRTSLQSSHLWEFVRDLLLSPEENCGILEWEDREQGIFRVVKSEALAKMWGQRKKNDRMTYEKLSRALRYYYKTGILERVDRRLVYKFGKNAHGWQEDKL
The conditions noted are these: protein: recombinant; tags: N-terminal GST; dsDNA, one strand shown. Put shortly: as §1

Another test concerns the target T12, ETV3 (Homo sapiens, UniProt P41162-2 1-143).
T12 sequence: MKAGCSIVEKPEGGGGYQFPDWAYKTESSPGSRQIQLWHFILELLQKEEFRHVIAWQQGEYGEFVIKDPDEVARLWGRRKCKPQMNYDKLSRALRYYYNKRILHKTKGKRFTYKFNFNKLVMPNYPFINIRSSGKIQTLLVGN
Particulars: protein: recombinant; tags: N-terminal GST; dsDNA, one strand shown. Put shortly:
as §1

For a further test, the target named is ETV6 (Homo sapiens, UniProt P41212 1-452). The conditions noted are these: protein: recombinant; tags: N-terminal GST; dsDNA, one strand shown. Put shortly:
as §1

ETV6, sequence (P41212 whole entry): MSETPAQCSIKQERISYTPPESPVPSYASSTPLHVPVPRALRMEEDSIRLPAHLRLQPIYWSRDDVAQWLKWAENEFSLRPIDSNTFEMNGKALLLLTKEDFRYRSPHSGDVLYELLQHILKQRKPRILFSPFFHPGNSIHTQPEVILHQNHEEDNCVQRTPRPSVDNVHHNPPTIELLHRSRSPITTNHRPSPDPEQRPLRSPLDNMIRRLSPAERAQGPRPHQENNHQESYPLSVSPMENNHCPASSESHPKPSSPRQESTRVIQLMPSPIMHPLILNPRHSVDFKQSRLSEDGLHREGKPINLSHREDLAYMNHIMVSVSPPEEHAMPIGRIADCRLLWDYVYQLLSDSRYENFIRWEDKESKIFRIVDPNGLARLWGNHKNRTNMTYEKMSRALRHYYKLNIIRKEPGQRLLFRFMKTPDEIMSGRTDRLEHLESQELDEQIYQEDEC
CRX, sequence (O43186 whole entry): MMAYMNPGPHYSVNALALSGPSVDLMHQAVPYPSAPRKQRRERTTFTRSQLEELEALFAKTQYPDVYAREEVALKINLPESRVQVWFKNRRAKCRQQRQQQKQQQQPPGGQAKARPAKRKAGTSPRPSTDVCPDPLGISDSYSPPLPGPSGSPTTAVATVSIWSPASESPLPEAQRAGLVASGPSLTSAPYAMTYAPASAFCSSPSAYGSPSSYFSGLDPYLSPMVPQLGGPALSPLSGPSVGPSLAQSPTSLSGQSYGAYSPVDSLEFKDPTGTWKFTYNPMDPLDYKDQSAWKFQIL
HSF1, sequence (Q00613 whole entry): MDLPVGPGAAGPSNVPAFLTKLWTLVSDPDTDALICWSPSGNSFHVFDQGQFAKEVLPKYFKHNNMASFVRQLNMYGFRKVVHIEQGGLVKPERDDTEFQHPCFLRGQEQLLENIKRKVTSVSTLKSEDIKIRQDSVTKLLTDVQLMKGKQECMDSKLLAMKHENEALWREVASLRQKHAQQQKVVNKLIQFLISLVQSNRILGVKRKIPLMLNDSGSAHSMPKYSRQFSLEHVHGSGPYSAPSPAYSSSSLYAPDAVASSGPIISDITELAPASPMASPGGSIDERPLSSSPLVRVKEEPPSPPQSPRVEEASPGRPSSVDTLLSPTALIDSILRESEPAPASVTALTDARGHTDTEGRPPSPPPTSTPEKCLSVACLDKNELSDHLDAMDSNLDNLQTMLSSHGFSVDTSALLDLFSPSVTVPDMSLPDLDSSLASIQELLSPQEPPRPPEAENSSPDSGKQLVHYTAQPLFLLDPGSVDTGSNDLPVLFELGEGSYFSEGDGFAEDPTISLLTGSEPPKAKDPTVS

ACGTTT: the binding signal with FEV is 1.22 fold enrichment (6-mer frequency, TF over GST control); with ETV5 it was 1.15 fold enrichment (6-mer frequency, TF over GST control); with HSF1 it was 1.05 fold enrichment (6-mer frequency, TF over GST control); in the test with SPIC, 1.29 fold enrichment (6-mer frequency, TF over GST control); with ELF4, 1.14 fold enrichment (6-mer frequency, TF over GST control); with ELK4, 1.22 fold enrichment (6-mer frequency, TF over GST control). Moreover, the binding signal was 1.18 fold enrichment (6-mer frequency, TF over GST control) in the test with ETV2; 1.08 fold enrichment (6-mer frequency, TF over GST control) in the test with ELF3; 1 fold enrichment (6-mer frequency, TF over GST control) in the test with CRX; 1.22 fold enrichment (6-mer frequency, TF over GST control) with ETV1; 1.18 fold enrichment (6-mer frequency, TF over GST control) with ERF; 1.13 fold enrichment (6-mer frequency, TF over GST control) in the test with ETV3L. Moreover, the binding signal in the test with ETS2 is 1.2 fold enrichment (6-mer frequency, TF over GST control); in the test with SPDEF it was 1.21 fold enrichment (6-mer frequency, TF over GST control); with ETV7, 1.33 fold enrichment (6-mer frequency, TF over GST control); with ELF5, 1.23 fold enrichment (6-mer frequency, TF over GST control); with ETV3 it was 1.1 fold enrichment (6-mer frequency, TF over GST control); in the test with ETV6 it was 1.33 fold enrichment (6-mer frequency, TF over GST control).
